# Among all 330,000 compounds or so, about 5,800 (1.8%) were called active. The sample holds actives, similar compounds and a random draw of the others, so the mix is not that of the screen. Unmarked numbers belong to inactive results. Cut-off read from the data, not from the text of the source: active = inhibition mostly above about 38% (no sharp cut-off); inactive = mostly below about 40%.
# Target: Orexin/Hypocretin receptor type 1 (Homo sapiens) (UniProt O43613)
# Assay: antagonists of human orexin 1 receptor (OX1R) (AID 485270);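 note: 0% = agonist challenge alone and 100% = reference antagonist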
# Conditions: OX1R-expressing cells, FRET antagonist read-out; at 6.6 µM; hits give high values
# Chain of Orexin/Hypocretin receptor type 1 (Homo sapiens) (O43613 whole entry, looked up): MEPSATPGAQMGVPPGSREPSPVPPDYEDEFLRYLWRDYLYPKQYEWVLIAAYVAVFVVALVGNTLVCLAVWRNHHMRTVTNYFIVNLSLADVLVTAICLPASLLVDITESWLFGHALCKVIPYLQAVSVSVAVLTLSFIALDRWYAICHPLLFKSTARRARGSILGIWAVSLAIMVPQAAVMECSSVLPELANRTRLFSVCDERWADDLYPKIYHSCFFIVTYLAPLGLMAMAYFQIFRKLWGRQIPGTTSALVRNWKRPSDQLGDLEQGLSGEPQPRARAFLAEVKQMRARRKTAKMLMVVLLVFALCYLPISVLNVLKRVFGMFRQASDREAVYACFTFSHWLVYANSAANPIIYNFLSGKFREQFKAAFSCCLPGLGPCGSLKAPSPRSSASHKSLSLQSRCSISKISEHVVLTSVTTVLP
row,Compound,inhibition
1,COc1cc(OC)cc(-c2cc3ccc(F)cc3cn2)c1,18.6%
2,O=C(NCc1ccco1)C1CCCN(S(=O)(=O)c2cnc[nH]2)C1 (stereo unspecified),6.51%
3,O=C1CCC/C=C\C[C@@H](CC(=O)N(CCO)Cc2ccccc2)C(=O)NCCO1,3.3%
4,Nn1c(SCC(=O)NC2CCCc3ccccc32)nnc1C1CC1 (stereo unspecified),8.92%
5,CC(C)(C)OC(=O)C[C@@H]1C/C=C\C[C@@H](CC(=O)N[C@@H](CO)Cc2ccccc2)C(=O)N2CCC[C@H]2COC1=O,16.2%
6,O=C(Nn1cnnc1)c1ccc([N+](=O)[O-])cc1,22.3%
7,O=C(/C=C/c1ccco1)Nc1cccc(-c2nc3ccccc3[nH]2)c1,86.8% (active)
8,CN1CN(C)c2ccc([N+](=O)[O-])c3cccc1c23,44.5% (active)
9,Cc1cccc(-n2ncc3c(=O)[nH]c(SCC(=O)Nc4cc(C)on4)nc32)c1,10.5%
10,CC(=O)c1cccc(NC(=O)C2CCCN2S(=O)(=O)c2cccc3nsnc23)c1 (stereo unspecified),110% (active)
11,C[C@H](CO)N1C[C@H](C)[C@H](CN(C)CC2CC2)Oc2ccc(NC(=O)CCN3CCOCC3)cc2C1=O,-2.5%
12,CCOC(=O)Cn1c(O)c(N=NC(=O)CNC(=O)Cc2ccccc2)c2ccccc21,38.3% (active)
13,COc1cc2ccccc2cc1C(=O)Nc1ccncc1,17.8%
14,Cc1ccc(C(=O)Nc2ccn(C)n2)cc1,-1.37%
15,COc1ccc(C(=O)Nc2cc(S(=O)(=O)N3CCCC3)ccc2Cl)cc1,16.2%
16,COc1cc(OC)cc(C(=O)N[C@H](C(=O)NNC(=O)c2ccc(Br)cc2)C(C)C)c1,6.01%
17,Cc1ccc(NC(=O)CSc2nn3c(=O)c(C)nnc3s2)cc1Cl,53.8% (active)
18,O=C(Nc1sc2c(c1-c1nc3ccccc3[nH]1)CCCC2)C1CC1,46.5% (active)
19,Cc1ccc(S(=O)(=O)NC2CCCCCC2)cc1,10.9%
20,COc1ccccc1CNC(=O)COC(=O)c1cccs1,2.2%
21,Cc1ccc([C@@H]2CC=C(C(=O)O)[C@H](c3cccc(Cl)c3)N2S(=O)(=O)c2ccc(C)cc2)cc1,82.9% (active)
22,CC1Sc2ccc(C(=O)NCc3ccccc3Cl)cc2NC1=O (stereo unspecified),1.56%

row,Compound,inhibition
1,O=C(OCc1ccc([N+](=O)[O-])cc1)c1ccccn1,5.7%
2,CC(C)(C)n1ncc2c(=O)n(Cc3c(Cl)cccc3Br)cnc21,11.1%
3,CCOCc1c(C(=O)N2CCN(Cc3ccc(Br)s3)CC2)oc2ccccc12,5.32%
4,CCCCN(CC)C(=S)Nc1ccc2nc3n(c(=O)c2c1)CCCCC3,5.73%
5,CC(CNC(=O)Cn1cnc2c(OCc3ccccc3)ncnc21)c1ccccc1 (stereo unspecified),3.56%
6,COc1cc(S(=O)(=O)N2CCN(C(=O)C3CC3)CC2)ccc1NC(C)=O,10.5%
7,Cc1occc1C(=O)Nc1cccc(S(=O)(=O)N2CCOCC2)c1,4.81%
8,COc1ccc(C(=O)OCc2cc(=O)n3ccsc3n2)cc1F,3.7%
9,O=C(CCNC(=O)c1ccccc1)Nc1nc2ccccc2s1,7.04%
10,N#Cc1c(NCCO)ccc([N+](=O)[O-])c1NCCO,49.8% (active)
11,COc1ccc(C(=O)NC2CCCc3c2cnn3-c2cccc(C)c2C)c(OC)n1 (stereo unspecified),38.4%
12,COC(=O)c1sccc1NS(=O)(=O)c1ccc(F)cc1F,-2.44%
13,CC(=O)c1c(C)[nH]c(C(=O)COC(=O)c2cccc(S(=O)(=O)N(C)c3ccccc3)c2)c1C,69.6% (active)
14,COc1cccc(NC(=O)COC(=O)c2ccc3ccccc3n2)c1,10.5%
15,CCOc1ccc(/C=N/NC(N)=S)cc1,27.9%
16,COc1ccc(C(=O)COC(=O)c2c(C)noc2C)cc1Cl,3.93%
17,CC(=O)N(C1=C(Cl)C(=O)c2ccccc2C1=O)c1ccc(C(=O)O)cc1,39.2% (active)
18,C=CC[C@@H](CC(=O)N[C@H](CO)Cc1ccccc1)C(=O)N[C@@H](COC(=O)[C@@H](CC=C)Cc1ccc(F)cc1)Cc1c[nH]c2ccccc12,5.38%
19,CC(Sc1ccccc1F)C(=O)Nc1cccc(S(=O)(=O)N2CCOCC2)c1 (stereo unspecified),9.63%
20,C#CCOCCOCCOCCNc1nc(N2CCN(C(=O)[C@H](CCC(=O)O)n3cc(CN)nn3)CC2)nc(N2CCN(C(=O)[C@H](CCC(=O)O)n3cc(CN)nn3)CC2)n1,4.4%
21,CCC(CO)Oc1cc(NC(=O)c2ccc(Cl)cc2)c2ncn(C(C)C)c2c1 (stereo unspecified),0.25%
22,CCOC(=O)CSc1ccccn1,2.08%

row,Compound,inhibition
1,COc1ccc(/C(O)=C2/C(=O)C(=O)N(CCCN(C)C)C2c2ccccc2)cc1OC (stereo unspecified),4.51%
2,Cc1nc2nc(SCC(=O)Nc3cccc(F)c3)[nH]c2cc1Br,57.5% (active)
3,Cc1c(C(=O)Nc2cccc(S(=O)(=O)N3CCOCC3)c2)oc2ccccc12,24.2%
4,O=C(COc1ccc(F)cc1Br)NCC1COc2ccccc2O1 (stereo unspecified),7.79%
5,CC(C)(C)OC(=O)C[C@H]1C/C=C\C[C@@H](CC(=O)N[C@H](CO)Cc2ccccc2)C(=O)NC[C@@H](c2ccccc2)OC1=O,8.19%
6,NCC(=O)c1cccc2ccc[n+]([O-])c12,10.5%
7,Cc1ccc(NC(=O)COC(=O)C2CC2)cc1S(=O)(=O)N1CCOCC1,4.49%
8,COc1cccc(-c2sc3ccc(OC)cc3c2-c2ccc(OCCN3CCCCC3)cc2)c1,3.65%
9,CC(=O)c1ccc(NC(=O)CSc2nc3ccccc3c(=O)n2CCCN2CCOCC2)cc1,3.62%
10,Cn1c(N)c(C(=O)COC(=O)c2cccc(S(=O)(=O)N3CCOCC3)c2)c(=O)n(C)c1=O,13.1%
11,COc1ccc(Nc2oc(-c3ccccc3Cl)nc2C#N)cc1,29.4%
12,O=C(Nc1ccccc1)c1ccc2nsnc2c1,41.3% (active)
13,COc1cc(OC)cc(-c2sc3ccc(OC)cc3c2-c2ccc3cc[nH]c3c2)c1,18.3%
14,C=CC(COCc1ccccc1)N(CC(=O)OC)S(=O)(=O)c1cc(Br)ccc1OC (stereo unspecified),20.4%
15,NS(=O)(=O)c1ccc(CCNC(=O)CNC(=O)Cc2ccccc2)cc1,1.42%
16,CCn1c(O)c2ccc(C(=O)N=NC(=O)c3cccnc3)cc2c1O,52.5% (active)
17,COc1ccc(S(=O)(=O)N2CCCCCC2)cc1NC(=O)Cc1ccc(OC)c(OC)c1,8.64%
18,O=C(CN1C(=O)NC2(CCCCCC2)C1=O)Nc1ccc([N+](=O)[O-])cc1,11.2%
19,C[C@H](CO)N1C[C@H](C)[C@@H](CN(C)C(=O)Nc2ccc3c(c2)OCO3)Oc2c(cccc2N(C)C)C1=O,-4.67%
20,O=C1C(=O)N(CCN2CCOCC2)C(c2cccc(Cl)c2)/C1=C(/O)c1ccc2c(c1)OCO2 (stereo unspecified),13.6%
21,Fc1ccc2[nH]c3c(N4CCSCC4)ncnc3c2c1,85.8% (active)
22,CC(NC(=O)COC(=O)Cn1cc(C(F)(F)F)ccc1=O)c1ccccc1 (stereo unspecified),3.44%

row,Compound,inhibition
1,CC(C)OCCCNc1ncnc2c1[nH]c1ccc(F)cc12,64.8% (active)
2,CCn1c(Cc2cccs2)nnc1SCC(=O)c1ccc(C)cc1,14.7%
3,Cc1nn(-c2ccccc2)nc1C(=O)OCC(=O)N1CCCCC1C (stereo unspecified),8.79%
4,O=C(COC(=O)CN1C(=O)C2CCCCC2C1=O)Nc1ccc(F)c(F)c1F (stereo unspecified),0.98%
5,CCOC(=O)c1ccc(NNC(C)=O)c([N+](=O)[O-])c1,26.7%
6,COc1ccccc1OCCNCC(O)COc1cccc2[nH]c3ccccc3c12 (stereo unspecified),59.7% (active)
7,O=C1C(=O)N(CCN2CCOCC2)C(c2ccccn2)/C1=C(/O)c1ccc(Cl)cc1 (stereo unspecified),55.2% (active)
8,COc1ccc(-c2cc3ncccc3cn2)cc1,21.6%
9,CCOc1ccc(N2CC(C(=O)NCc3ccccn3)CC2=O)cc1 (stereo unspecified),13.1%
10,CC(=O)Nc1ccc(NC(=S)NC(=O)c2ccc([N+](=O)[O-])c(C)c2)cc1,4.21%
11,CC(=O)c1c(C)[nH]c(C(=O)COC(=O)c2cccs2)c1C,15%
12,O=C(COC(=O)c1ccccn1)NNC(=O)c1ccc(Br)cc1,-0.24%
13,COc1ccc(-c2cc(C(=O)N(C)Cc3ccc(OC)c(OC)c3OC)c3ccccc3n2)cc1OC,39.4%
14,COCC(=O)N=Nc1c(O)[nH]c2ccccc12,68.8% (active)
15,COc1ccc(S(=O)(=O)N(C)C[C@H]2Oc3ccc(NS(=O)(=O)c4cccs4)cc3CC(=O)N([C@H](C)CO)C[C@H]2C)cc1,8.61%
16,Cc1noc(C)c1NC(=O)Nc1ccc2c(c1)C(=O)N([C@H](C)CO)C[C@H](C)[C@@H](CN(C)C(=O)Nc1ccc(C(F)(F)F)cc1)O2,7.42%
17,Cc1ccccc1N1CC(C(=O)Nc2ccc(S(=O)(=O)N3CCCC3)cc2)CC1=O (stereo unspecified),15.4%
18,CCNC(=O)N(CC)C[C@H]1N[C@@](CC)(C(=O)OC)[C@H]2C(=O)N(Cc3ccccc3)C(=O)[C@@H]12,-4.57%
19,CCN1CCN(c2c(Cl)cccc2NC(=O)c2ccc(Br)o2)CC1,14.6%
20,COC(=O)[C@]1(C)N[C@H](CN(C)C(=O)c2ccc(C(C)(C)C)cc2)[C@@H]2C(=O)N(C)C(=O)[C@@H]21,6.6%
